Reference: PubChem BioAssay (NCI)
This is part of a sample that, as a whole, favours compounds with a hit. Of some 83,000 tested, about 20% had one in any assay.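 Percent growth is the endpoint: 0 to 100 indicates growth inhibition (40 means 60% inhibition), 0 means no net growth, and negative values indicate cell death.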 Unmarked numbers belong to inactive results. Active and inactive are the calls of the source. Rule for the calls: active = growth percent below 10; inactive = the rest.

Each compound was assayed on MCF7 breast (assay: NCI-60 one-dose screen, 48 h (100 = growth as untreated, 0 = no growth, -100 = all killed)). Conditions: 10 µM unless noted.

Row | SMILES | growth
1 | O=C(CS(=O)c1oc(-c2cccs2)nc1S(=O)(=O)c1ccc(Br)cc1)c1ccccc1 (stereo unspecified) | 96.9%
2 | Cc1cccc2c(=O)c3c(sc12)c(NCc1ccccc1)nc1ccccc13 | 27.2%
3 | COc1ccc2c(c1)c(-c1nn3cc(-c4cccs4)nc3s1)cn2C | 60.4%
4 | CCOC(=O)/C(C#N)=C\Nc1ccc2ncnc(Nc3ccc(Cl)cc3Cl)c2c1 | 87.6%
5 | CCCCCCNC(=O)Oc1ccc(/C(=C(\C)c2ccc(Cl)cc2)c2ccc(OCCN3CCCCC3)cc2)cc1 | 7.75% (active)
6 | CCN(CC)S(=O)(=O)c1ccc(NC(=O)CSc2nnc(C)n2-c2ccccc2)cc1 | 113%
7 | CN(C)c1ccc2nc3ccc(=[N+](C)C)c([N+](=O)[O-])c-3sc2c1 | 7.94% (active)
8 | COc1ccc(-c2nn(C(=O)c3cc(OC)c(OC)c(OC)c3)c3cc(N)ccc23)cc1 | 6.74% (active)
9 | O=C(Nc1ccc(I)cc1F)c1cc(I)ccc1O | 3.31% (active)
10 | COc1cc2oc(-c3ccc(O)cc3)cc(=O)c2c(O)c1-c1c(OC)cc(O)c2c(=O)cc(-c3ccc(O)cc3)oc12 | 38%
11 | CCCCOc1nc2ccc(OC)cc2cc1-c1cc(-c2ccc(Cl)cc2)nc(-c2ccc(Cl)cc2)c1 | 97.5%
12 | COc1ccc(/C=C(/C#N)n2nnc3cccc(F)c32)cc1 | 17.1%
13 | O=C(Cc1ccc(F)c(Cl)c1)Nc1cc(C2(C(F)(F)F)CC2)nn1Cc1ccccc1 | 81%
14 | COc1ccc2nc(NCCCNCCO)c3sc4ccc(F)cc4c(=O)c3c2c1 | 17.8%
15 | CN1CCN(c2ccc(-c3cnc4c(-c5csc6ccccc56)cnn4c3)cc2)CC1 | -22.5% (active)
16 | O=CN1N=C(c2ccc(Nc3ccnc4cc(Cl)ccc34)cc2)CC1c1ccccc1 (stereo unspecified) | 18.2%
17 | Cc1nc2ccccc2c(/C=C/c2ccccc2)c1C(=O)/C=C/c1ccc(C(F)(F)F)cc1 | -9.44% (active)
18 | Cc1ccc(-c2nc(N3CCN(C(=O)c4ccc(OC(F)(F)F)cc4)CC3)c3ccccc3n2)cc1 | 92.9%
19 | C[C@H]1[C@H]2[C@H]3CC[C@@H]4[C@@]5(C)CC[C@H](O)C(C)(C)[C@@H]5CC[C@@]4(C)[C@]3(C)CC[C@]23CO[C@]1(C)[C@@H](C(=O)/C=C\c1cccnc1)C3 | 23.7%

Row | SMILES | growth
20 | COC(=O)[C@H](C)NC(=O)NC(=O)NC(=O)CI | 17.7%
21 | CC(=O)OC[C@H]1OC(Sc2sc(C(=O)c3ccc(C)cc3)c(N)c2-c2nc3ccccc3s2)[C@H](OC(C)=O)[C@@H](OC(C)=O)[C@@H]1OC(C)=O (stereo partly specified) | 73.6%
22 | COc1ccc(-c2nc(NN)c3c(C)nn(-c4ccc(F)cc4)c3n2)cc1 | 26.2%
23 | O=C(Nc1ccc(OS(=O)(=O)c2ccc(F)cc2)cc1)c1ccc(Cl)cc1 | 92.9%
24 | CC1CN(C2CCCCC2)C(=S)N(c2ccccc2)C1=O (stereo unspecified) | 96.1%
25 | N#Cc1c(-c2ccc(Cl)cc2)nc2c(c(-c3ccccc3)nn2-c2ccccc2)c1-c1ccc(O)cc1 | 19.6%
26 | COc1ccc(/C=N/Nc2cc(=O)[nH]c3ccc(Cl)cc23)cc1 | 35.2%
27 | CC(=O)CC[C@H]1C(=O)N[C@@H](C(C)C)C(=O)N[C@@H](Cc2cc(O)cc(F)c2)C(=O)N2CCC[C@H](N2)C(=O)O[C@H](/C(C)=C/C=C/C(=O)OC(C)(C)C)C/C=C/C=C/[C@H](O)[C@H](C)[C@H]1O | 48.2%
28 | O=C1CCC(C(=O)NCCNCCNC(=O)C2CCC(=O)N2)N1 (stereo unspecified) | 98.3%
29 | Nc1nn(C(=O)Nc2ccc(Cc3ccccc3)cc2)c2ccc(Cl)cc12 | 20.7%
30 | COc1cc(/C=C/c2ccccc2)cc(OC)c1 | 71.4%
31 | CC1Cc2ccccc2N1NC(=O)c1ccc(Cl)c(S(N)(=O)=O)c1 (stereo unspecified) | 92.2%
32 | CC1(C)C2CC1C1(/C=N\Nc3ccccc3)C(C2)C(C#N)(C#N)C1(C#N)C#N (stereo unspecified) | 94.8%
33 | COc1ccc(NC(=O)n2nc(/C=C\c3ccc(O)c(OC)c3)cc2/C=C\c2ccc(O)c(OC)c2)cc1 | 15.6%
34 | CN1CCN(c2ccc(-c3ccc4ncc(C#N)c(Nc5ccc(F)c(Cl)c5)c4c3)cn2)CC1 | 66.9%
35 | O=c1[nH]c2c(ccc3cnccc32)c2c1CCC2 | -4.54% (active)
36 | COc1nc2ccccc2cc1-c1nc2c(cnn2-c2ccc(Br)cc2)c(=O)[nH]1 | 22.1%
37 | Cn1cc(C(=O)c2nc(-c3cn(C)c4ccc(F)cc34)no2)c2cc(F)ccc21 | 47.3%
38 | Cc1cccc(OCC(O)CN2CCN(c3ccc(Cl)cc3)CC2)c1 (stereo unspecified) | 87.5%

What follows are compounds tested on HCT-116 colon in the same assay as above. Conditions: 10 µM unless noted.

Row | SMILES | growth
39 | O=C(CS(=O)c1oc(-c2cccs2)nc1S(=O)(=O)c1ccc(Br)cc1)c1ccccc1 (stereo unspecified) | 86.2%
40 | Cc1cccc2c(=O)c3c(sc12)c(NCc1ccccc1)nc1ccccc13 | 77%
41 | COc1ccc2c(c1)c(-c1nn3cc(-c4cccs4)nc3s1)cn2C | 82.8%
42 | CCOC(=O)/C(C#N)=C\Nc1ccc2ncnc(Nc3ccc(Cl)cc3Cl)c2c1 | 92.9%
43 | CCCCCCNC(=O)Oc1ccc(/C(=C(\C)c2ccc(Cl)cc2)c2ccc(OCCN3CCCCC3)cc2)cc1 | 6.05% (active)
44 | CCN(CC)S(=O)(=O)c1ccc(NC(=O)CSc2nnc(C)n2-c2ccccc2)cc1 | 102%
45 | CN(C)c1ccc2nc3ccc(=[N+](C)C)c([N+](=O)[O-])c-3sc2c1 | 20.7%
46 | COc1ccc(-c2nn(C(=O)c3cc(OC)c(OC)c(OC)c3)c3cc(N)ccc23)cc1 | 5.15% (active)
47 | O=C(Nc1ccc(I)cc1F)c1cc(I)ccc1O | 5.17% (active)
48 | COc1cc2oc(-c3ccc(O)cc3)cc(=O)c2c(O)c1-c1c(OC)cc(O)c2c(=O)cc(-c3ccc(O)cc3)oc12 | 20.5%
49 | CCCCOc1nc2ccc(OC)cc2cc1-c1cc(-c2ccc(Cl)cc2)nc(-c2ccc(Cl)cc2)c1 | 102%
50 | COc1ccc(/C=C(/C#N)n2nnc3cccc(F)c32)cc1 | 10.1%
51 | O=C(Cc1ccc(F)c(Cl)c1)Nc1cc(C2(C(F)(F)F)CC2)nn1Cc1ccccc1 | 60.4%
52 | COc1ccc2nc(NCCCNCCO)c3sc4ccc(F)cc4c(=O)c3c2c1 | -67.2% (active)
53 | CN1CCN(c2ccc(-c3cnc4c(-c5csc6ccccc56)cnn4c3)cc2)CC1 | -23.8% (active)
54 | O=CN1N=C(c2ccc(Nc3ccnc4cc(Cl)ccc34)cc2)CC1c1ccccc1 (stereo unspecified) | 24%
55 | Cc1nc2ccccc2c(/C=C/c2ccccc2)c1C(=O)/C=C/c1ccc(C(F)(F)F)cc1 | -64.5% (active)
56 | Cc1ccc(-c2nc(N3CCN(C(=O)c4ccc(OC(F)(F)F)cc4)CC3)c3ccccc3n2)cc1 | 85.3%
57 | C[C@H]1[C@H]2[C@H]3CC[C@@H]4[C@@]5(C)CC[C@H](O)C(C)(C)[C@@H]5CC[C@@]4(C)[C@]3(C)CC[C@]23CO[C@]1(C)[C@@H](C(=O)/C=C\c1cccnc1)C3 | 14.4%

Row | SMILES | growth
58 | COC(=O)[C@H](C)NC(=O)NC(=O)NC(=O)CI | 98.6%
59 | CC(=O)OC[C@H]1OC(Sc2sc(C(=O)c3ccc(C)cc3)c(N)c2-c2nc3ccccc3s2)[C@H](OC(C)=O)[C@@H](OC(C)=O)[C@@H]1OC(C)=O (stereo partly specified) | 39.3%
60 | COc1ccc(-c2nc(NN)c3c(C)nn(-c4ccc(F)cc4)c3n2)cc1 | 18.7%
61 | O=C(Nc1ccc(OS(=O)(=O)c2ccc(F)cc2)cc1)c1ccc(Cl)cc1 | 95.5%
62 | CC1CN(C2CCCCC2)C(=S)N(c2ccccc2)C1=O (stereo unspecified) | 101%
63 | N#Cc1c(-c2ccc(Cl)cc2)nc2c(c(-c3ccccc3)nn2-c2ccccc2)c1-c1ccc(O)cc1 | 14.3%
64 | COc1ccc(/C=N/Nc2cc(=O)[nH]c3ccc(Cl)cc23)cc1 | 8.92% (active)
65 | CC(=O)CC[C@H]1C(=O)N[C@@H](C(C)C)C(=O)N[C@@H](Cc2cc(O)cc(F)c2)C(=O)N2CCC[C@H](N2)C(=O)O[C@H](/C(C)=C/C=C/C(=O)OC(C)(C)C)C/C=C/C=C/[C@H](O)[C@H](C)[C@H]1O | 26.6%
66 | O=C1CCC(C(=O)NCCNCCNC(=O)C2CCC(=O)N2)N1 (stereo unspecified) | 87.8%
67 | Nc1nn(C(=O)Nc2ccc(Cc3ccccc3)cc2)c2ccc(Cl)cc12 | 42.5%
68 | COc1cc(/C=C/c2ccccc2)cc(OC)c1 | 92.4%
69 | CC1Cc2ccccc2N1NC(=O)c1ccc(Cl)c(S(N)(=O)=O)c1 (stereo unspecified) | 98.2%
70 | CC1(C)C2CC1C1(/C=N\Nc3ccccc3)C(C2)C(C#N)(C#N)C1(C#N)C#N (stereo unspecified) | 83.9%
71 | COc1ccc(NC(=O)n2nc(/C=C\c3ccc(O)c(OC)c3)cc2/C=C\c2ccc(O)c(OC)c2)cc1 | 9.13% (active)
72 | CN1CCN(c2ccc(-c3ccc4ncc(C#N)c(Nc5ccc(F)c(Cl)c5)c4c3)cn2)CC1 | 32.8%
73 | O=c1[nH]c2c(ccc3cnccc32)c2c1CCC2 | 4.41% (active)
74 | COc1nc2ccccc2cc1-c1nc2c(cnn2-c2ccc(Br)cc2)c(=O)[nH]1 | 23.1%
75 | Cn1cc(C(=O)c2nc(-c3cn(C)c4ccc(F)cc34)no2)c2cc(F)ccc21 | 98.1%
76 | Cc1cccc(OCC(O)CN2CCN(c3ccc(Cl)cc3)CC2)c1 (stereo unspecified) | 86.7%
